Test results published in PubChem BioAssay AID720602 (Broad Institute, 2013).
Results with a measured potency or affinity are listed apart. Activity calls are given as the source filed them.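 The calls were made as follows: active = signal drop at all three exposure times, half-maximal concentration at most twice the top valid dose; inconclusive = exposure times give differing calls; inactive = inactive at every exposure time.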

Assay: cytotoxicity in LOX IMVI melanoma cells – cell-based, CellTiter-Glo ATP luminescence, 8/24/48 h, dry powder, HRAS target identification, dose response (AID 720602)

Row | SMILES | outcome
1 | Cc1onc(C(=O)N2CCN(C(c3ccncc3)c3ccncc3)CC2)c1[N+](=O)[O-] | inactive
2 | CCC(=O)N(c1ccc(OC)c(Cl)c1)C(C(=O)NCCc1ccccc1)c1cccs1 (configuration not stated) | inactive
